# Sampled rows, rich in hits. Any-hit rate of the full collection: about 19%.
# VP16 counter – VP16 counterscreen qHTS for inhibitors of ROR gamma transcriptional activity | AID 2546, 2010 | Drosophila S2 Gal4-VP16 UAS-luciferase, luminescence, 20 h | Potency, µM (doses to about 53.6 µM), for the others: at the top dose activity, negative = inhibition, usual class: inhibitors | 310,000 tested, 3.5% active;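 further: Gal4-VP16 expression switched on by copper sulfate through the metallothionein promoter; nearly all actives have a fitted effect of over 50% in size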
# TDP1 cell noCPT – qHTS for Inhibitors of human tyrosyl-DNA phosphodiesterase 1 (TDP1): qHTS in cells in absence of CPT; DT40 Tdp1-/- hTDP1 cells, no CPT, ATP luminescence, 48 h; Potency, µM (series often up to 46.2 µM), for inactives: at the highest dose activity change, negative = growth inhibition, actives largely listed as inhibitors; AID 686978, 2013; 420,000 tested, 15% active; further: nearly all actives have a fitted effect of over 55% in size
#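 Compound effects on proliferation are scored in DT40 Tdp1-/-;hTDP1 cells in the absence of CPT. ATP levels (CellTiter-Glo luminescence) are recorded after a ≥48 hr, 37 °C incubation.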
# RORgamma inh – qHTS for inhibitors of ROR gamma transcriptional activity; AID 2551, 2010; Nuclear receptor ROR-gamma (Mus musculus), P51450; 310,000 tested, 5.4% active; Drosophila S2 Gal4-RORgamma UAS-luciferase reporter, 20 h; Potency, µM (series often up to 53.6 µM), inactives show at the highest dose activity change, negative = inhibition, usual class: inhibitors; further: nearly all actives have a fitted effect of over 60% in size
#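 Stable Schneider cell line, Gal4 DNA-binding domain fused to ROR gamma, UAS-luciferase. Cmpd 1 hr RT → CuSO4 700 uM final → 20 hr RT → luciferase reagent 10 min → luminescence.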
# TDP1 cell CPT – qHTS for Inhibitors of human tyrosyl-DNA phosphodiesterase 1 (TDP1): qHTS in cells in presence of CPT. chicken DT40 Tdp1-/-;hTDP1 cells + 20 nM CPT, ATP luminescence, 48 h. Potency, µM (titrated, usually from 46.2 µM), inactives show at the highest dose activity change, negative = growth inhibition, usual class: inhibitors. 420,000 tested, 12% active. AID 686979, 2013; further: nearly all actives have a fitted effect of over 55% in size
#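 Cell growth measured by CellTiter-Glo luminescence after a minimum 48 h, 37 C compound exposure with 20 nM CPT in Tdp1-knockout DT40 cells stably expressing hTDP1, seeded 400/well; qHTS titration format.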
# TDP1 inh – qHTS Assay for Inhibitors of Tyrosyl-DNA Phosphodiesterase (TDP1); Tyrosyl-DNA phosphodiesterase 1 (Homo sapiens), Q9NUW8; recombinant TDP1, AlphaScreen DNA substrate cleavage; Potency, µM (series often up to 130 µM), for inactives: at the top dose activity change, negative = inhibition, hits mostly inhibitors; 350,000 tested, 0.28% active; AID 485290, 2010; further: nearly all actives have a fitted effect of over 40% in size
# Target sequence (Q9NUW8 whole entry, looked up): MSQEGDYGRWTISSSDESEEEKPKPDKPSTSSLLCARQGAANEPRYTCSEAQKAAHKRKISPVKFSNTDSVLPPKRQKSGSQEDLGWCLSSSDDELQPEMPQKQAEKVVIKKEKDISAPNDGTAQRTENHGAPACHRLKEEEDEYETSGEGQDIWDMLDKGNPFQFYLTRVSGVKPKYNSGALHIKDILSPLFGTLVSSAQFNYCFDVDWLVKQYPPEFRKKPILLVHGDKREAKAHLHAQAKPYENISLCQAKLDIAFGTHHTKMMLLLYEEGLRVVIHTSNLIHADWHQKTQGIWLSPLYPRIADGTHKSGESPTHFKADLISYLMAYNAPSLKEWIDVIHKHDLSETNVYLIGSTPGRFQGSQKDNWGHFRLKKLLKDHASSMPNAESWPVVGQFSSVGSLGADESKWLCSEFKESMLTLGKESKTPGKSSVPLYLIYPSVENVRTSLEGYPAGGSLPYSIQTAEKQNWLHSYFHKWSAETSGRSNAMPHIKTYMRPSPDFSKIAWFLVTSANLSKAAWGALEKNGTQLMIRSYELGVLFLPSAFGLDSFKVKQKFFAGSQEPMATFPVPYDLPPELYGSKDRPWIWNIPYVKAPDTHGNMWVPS
#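 Enzyme-compound mixtures sat 15 min at room temperature, followed by a 5 min reaction with 15 nM final substrate and 10 min with AlphaScreen beads. Recombinant human Tdp1 was used at 1 nM final.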
# An asterisk follows results filed as active; ? = inconclusive; nt = no result given. The call rests on the fitted dose curve; in most records, active means well fitted curve in the direction sought with a large enough effect; inconclusive means small, poorly fitted or top-dose-only effect, or another doubt; inactive means no such curve, though single readings can be large; an effect the other way counts as inactive or inconclusive. On the % scale 0 is the no-effect control and ±100 the full control effect; potency means the concentration at half of the fitted maximal effect.
SMILES,VP16 counter,TDP1 cell noCPT,RORgamma inh,TDP1 cell CPT,TDP1 inh
O=S(=O)(Nc1ccc(-c2csc(-c3ccccc3)n2)cc1)c1ccccc1,-28%,18µM*,?,-41%,-3%
Cc1cc(C)n(-c2nnc(Nc3ccc(C)c(Cl)c3)c3ccccc23)n1,nt,8.2µM*,nt,?,-5%
Cc1cccc(N2CCN(C(=O)C(C)n3nc(C)n4c(cc5occc54)c3=O)CC2)c1C (configuration not stated),-2%,18µM*,-16%,?,3%
O=C1c2ccccc2C(=O)c2c1cccc2N(CCO)CCO,-10%,-29%,?,-21%,nt
O=C(NCc1ccccc1C(F)(F)F)C1CC(c2cccc(F)c2)=NO1 (configuration not stated),-3%,2%,1%,-1%,4%
COc1ccc(Nc2ccnc(Nc3ccc(OC)cc3)n2)cc1,?,2.6µM*,2%,2.6µM*,6%
COc1cc(O)c(C(=O)/C=C/c2ccc(O)c(OC)c2)c(OC)c1,-12%,?,-13%,?,10µM*
C/C(CC(=O)N1CCN(C=O)CC1)=N\NC(=O)c1ccc([N+](=O)[O-])cc1,?,-2%,8.9µM*,11%,3%
COc1cccc(-c2c(C(=O)N/N=C/c3ccsc3)nnn2-c2nonc2N)c1,?,-9%,-20%,-2%,1%
COc1cccc(NC(=S)N2CCCC2c2ccc(OC)c(OC)c2)c1 (configuration not stated),4%,29µM*,?,-18%,-5%
CCOC(=O)N1CCN(C(=O)Cn2ncn3nc(-c4cccs4)cc3c2=O)CC1,5%,-17%,-18%,-18%,-2%
Cc1ccc(-c2nc3c(Cl)cc(C(F)(F)F)cn3c2Cc2ccccc2C(F)(F)F)cc1,nt,-23%,nt,1%,nt
COc1ccc(C(=O)Nn2c(SCC(=O)NCc3ccco3)nc3ccccc3c2=O)cc1,8.9µM*,-28%,10µM*,-12%,2%
COc1ccc(OC)c(NC(=O)c2ccc(S(=O)(=O)N3CCN(C)CC3)cc2)c1,-3%,-26%,-15%,-16%,-4%
COc1cccc(S(=O)(=O)NCc2ccc3c(c2)OCO3)c1,-11%,-18%,-8%,-22%,7%
COc1ccc(C(c2nnnn2Cc2ccc(F)cc2)N2CCN(c3ccccc3)CC2)cc1 (configuration not stated),-3%,?,5%,?,5%
COc1ccccc1NC(=O)Nc1ccc(-n2ccc(C(F)(F)F)n2)cc1,29%,26µM*,?,?,2%
CCc1cc(C(=O)c2ccc(OC)cc2)c(NC(=O)COCC(=O)O)s1,4%,-6%,-2%,7%,nt
O=[N+]([O-])c1ccc(-c2csc(Nc3ccccc3)[n+]2Cc2ccccc2)cc1,?,21µM*,39%,21µM*,5%
COc1cccc(C(=O)O[C@H]2[C@H](Cc3ccccc3)NS(=O)(=O)[C@H]3C[C@@H]4C=C[C@]23O4)c1,nt,?,nt,?,3%
O=c1ccn([C@@H]2O[C@H](CNCc3c(OCc4ccccc4F)ccc4ccccc34)[C@@H](O)[C@H]2O)c(=O)[nH]1,nt,?,nt,16µM*,nt
CCN(CC)C(=O)c1cccc(-c2csc(C(O)c3cccc(OC)c3)n2)c1 (configuration not stated),nt,4.6µM*,nt,23µM*,nt
O=C1c2cccnc2C(=O)N1Cc1ccccc1,-4%,-1%,-18%,-2%,-8%
CCCn1c(-c2cccs2)nc2ccccc21,18µM*,-30%,4.5µM*,-25%,-1%
COc1ccc(-c2nnc(SCC(=O)c3[nH]c(C)c(C(C)=O)c3C)o2)cc1,-9%,18µM*,6%,13µM*,2%
O=C(Cn1ncc2c3ccccc3n(Cc3ccccc3)c2c1=O)N1CCN(c2ncccn2)CC1,-5%,?,8%,-22%,2%
Cc1ccc(OCC(=O)Nc2cccc(-c3nc4ccccc4o3)c2C)cc1C,nt,?,nt,?,6%
